From PubChem BioAssay AID1159580 (chemical genetic matrix, 2015)
Hit rate of the full screen: of about 5,500 compounds, about 2,000 (36%) were called active. Not shown: some 18% with an inconclusive outcome. Cut-off read from the data, not from the text of the source: active = normalized growth mostly below about 0.91 (no sharp cut-off); inconclusive = no clear call, values can overlap the other calls; inactive = mostly above about 0.92. Some of the results follow.

Assay: chemical genetic growth profiling, strain panel (AID 1159580);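 note: tested at 20 µM; growth read once vehicle control cultures reached saturation at 30 °C; 1 = growth at the plate median or of vehicle wells; lower values mean less growth of the strain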
Conditions: S. cerevisiae deletion strains, growth OD
[1] = locus YAR019C, strain CDC15, hits give low values
[2] = locus YBL105C, strain PKC1, hits give low values
[3] = locus YBR135W, strain CKS1, hits give low values
[4] = locus YBR136W, strain MEC1, hits give low values
[5] = locus YBR160W, strain CDC28, hits give low values
[6] = locus YDL017W, strain CDC7, hits give low values
[7] = locus YDL028C, strain MPS1, hits give low values
[8] = locus YDL101C, strain DUN1, hits give low values
[9] = locus YDL108W, strain KIN28, hits give low values
[10] = locus YDL132W, strain cdc53, hits give low values
[11] = locus YDL214C, strain PRR2, hits give low values
[12] = locus YDR052C, strain DBF4, hits give low values
[13] = locus YDR054C, strain cdc34, hits give low values
[14] = locus YDR226W, strain ADK1, hits give low values
[15] = locus YDR477W, strain SNF1, hits give low values
[16] = locus YER123W, strain YCK3, hits give low values
[17] = locus YER133W, strain GLC7, hits give low values
[18] = locus YFL009W, strain cdc4, hits give low values
[19] = locus YFL029C, strain CAK1, hits give low values
[20] = locus YFR003C, strain YPI1, hits give low values
[21] = locus YFR019W, strain FAB1, hits give low values
[22] = locus YFR028C, strain CDC14, hits give low values
[23] = locus YGR040W, strain KSS1, hits give low values
[24] = locus YGR052W, strain FMP48, hits give low values
[25] = locus YGR092W, strain DBF2, hits give low values
[26] = locus YHR030C, strain SLT2, hits give low values
[27] = locus YHR079C, strain IRE1, hits give low values
[28] = locus YHR082C, strain KSP1, hits give low values
[29] = locus YHR205W, strain SCH9, hits give low values
[30] = locus YIL147C, strain SLN1, hits give low values
[31] = locus YJL095W, strain BCK1, hits give low values
[32] = locus YJL128C, strain PBS2, hits give low values
[33] = locus YJL157C, strain FAR1, hits give low values
[34] = locus YJR016C, strain ILV3, hits give low values
[35] = locus YJR066W, strain TOR1 (second series), hits give low values
[36] = locus YJR066W, strain TOR1, hits give low values
[37] = locus YKL048C, strain ELM1, hits give low values
[38] = locus YKL067W, strain YNK1, hits give low values
[39] = locus YKL101W, strain HSL1, hits give low values
[40] = locus YKL193C, strain SDS22, hits give low values
[41] = locus YKL203C, strain TOR2, hits give low values
[42] = locus YLR113W, strain HOG1, hits give low values
[43] = locus YLR133W, strain CKI1, hits give low values
[44] = locus YLR403W, strain SFP1, hits give low values
[45] = locus YML070W, strain DAK1, hits give low values
[46] = locus YMR001C, strain CDC5, hits give low values
[47] = locus YMR205C, strain PFK2 (second series), hits give low values
[48] = locus YMR277W, strain FCP1, hits give low values
[49] = locus YNL006W, strain LST8, hits give low values
[50] = locus YNL020C, strain ARK1, hits give low values
[51] = locus YNL161W, strain CBK1, hits give low values
[52] = locus YNL183C, strain NPR1, hits give low values
[53] = locus YNL207W, strain RIO2, hits give low values
[54] = locus YNL222W, strain SSU72, hits give low values
[55] = locus YNL307C, strain MCK1 (second series), hits give low values
[56] = locus YOL078W, strain AVO1, hits give low values
[57] = locus YOL136C, strain PFK27, hits give low values
[58] = locus YOR061W, strain CKA2, hits give low values
[59] = locus YOR119C, strain RIO1, hits give low values
[60] = locus YOR231W, strain MKK1, hits give low values
[61] = locus YOR329C, strain SCD5, hits give low values
[62] = locus YPL031C, strain PHO85, hits give low values
[63] = locus YPL153C, strain RAD53, hits give low values
[64] = locus YPL204W, strain HRR25, hits give low values
[65] = locus YPL209C, strain IPL1, hits give low values
[66] = locus YPL256C, strain CLN2, hits give low values
[67] = locus YPR025C, strain CCL1, hits give low values
[68] = locus YPR106W, strain ISR1, hits give low values
[69] = locus YPR111W, strain DBF20, hits give low values
[70] = strain NNK1, hits give low values
[71] = strain TSCII, hits give low values

Measured: normalized growth

Fc1cccc(Cl)c1CSc1n[nH]c(-c2cc(C(F)(F)F)cc(C(F)(F)F)c2)n1
active: [26] 0.372 | [42] 0.773 | [66] 0.811
inactive: [1] 0.973 | [2] 0.981 | [3] 0.981 | [4] 0.982 | [5] 0.977 | [6] 0.987 | [7] 0.961 | [8] 0.986 | [9] 0.97 | [10] 0.975 | [11] 0.916 | [12] 0.994 | [13] 0.973 | [14] 0.971 | [15] 0.891 | [16] 0.918 | [17] 0.939 | [18] 0.961 | [19] 0.973 | [20] 0.977 | [21] 0.913 | [22] 0.973 | [23] 0.898 | [24] 0.925 | [25] 0.914 | [27] 0.836 | [28] 0.871 | [29] 0.821 | [30] 0.98 | [31] 0.79 | [32] 0.957 | [33] 0.926 | [34] 0.981 | [35] 0.918 | [36] 0.873 | [37] 0.974 | [38] 0.916 | [39] 0.889 | [40] 0.975 | [41] 1.01 | [43] 0.902 | [44] 0.926 | [45] 0.907 | [46] 0.97 | [47] 0.937 | [48] 0.959 | [49] 0.983 | [50] 0.905 | [51] 0.976 | [52] 0.933 | [53] 0.978 | [54] 0.965 | [55] 0.744 | [56] 0.976 | [57] 0.878 | [58] 0.911 | [59] 0.943 | [60] 0.846 | [61] 0.983 | [62] 0.896 | [63] 0.894 | [64] 0.868 | [65] 0.979 | [67] 0.981 | [68] 0.97 | [69] 0.945 | [70] 0.96 | [71] 0.972

CSc1n[nH]c(-c2cc(C(F)(F)F)cc(C(F)(F)F)c2)n1
inactive: [1] 0.939 | [2] 0.952 | [3] 0.946 | [4] 0.948 | [5] 0.939 | [6] 0.955 | [7] 0.939 | [8] 0.973 | [9] 0.918 | [10] 0.955 | [11] 0.892 | [12] 0.977 | [13] 0.938 | [14] 0.942 | [15] 0.895 | [16] 0.892 | [17] 0.935 | [18] 0.92 | [19] 0.918 | [20] 0.953 | [21] 0.979 | [22] 0.936 | [23] 0.893 | [24] 0.92 | [25] 0.894 | [27] 0.82 | [28] 0.914 | [29] 0.785 | [30] 0.941 | [31] 0.791 | [32] 0.859 | [33] 0.938 | [34] 0.947 | [35] 0.939 | [36] 0.859 | [37] 0.904 | [38] 0.887 | [39] 0.853 | [40] 0.939 | [41] 1 | [43] 0.904 | [44] 0.927 | [45] 0.878 | [46] 0.937 | [47] 0.925 | [48] 0.921 | [49] 0.945 | [50] 0.897 | [51] 0.948 | [52] 0.868 | [53] 0.947 | [54] 0.927 | [55] 0.856 | [56] 0.953 | [57] 0.84 | [58] 0.937 | [59] 0.942 | [60] 0.776 | [61] 0.95 | [62] 0.885 | [63] 0.887 | [64] 0.864 | [65] 0.952 | [67] 0.946 | [68] 0.929 | [69] 0.952 | [70] 0.917 | [71] 0.937
active: [26] 0.671 | [42] 0.615 | [66] 0.709
